{"source": "PubChem BioAssay AID1645855", "about": "(Buhrlage Lab, Dana-Farber Cancer Institute and Novartis …, 2021)", "note": "The whole screen tested about 47,000 compounds, of which about 3,100 (6.6%) were called active. The full list was thinned out, with actives kept by preference. A number with no mark means an inactive call. No stated cut-off is given here; in the data, active means inhibition above about 30%; inactive means the rest."}
{"molecular_target": "Ubiquitin carboxyl-terminal hydrolase 17-like protein 5 (Homo sapiens) (UniProt A8MUK1)", "sequence (A8MUK1 whole entry, looked up)": "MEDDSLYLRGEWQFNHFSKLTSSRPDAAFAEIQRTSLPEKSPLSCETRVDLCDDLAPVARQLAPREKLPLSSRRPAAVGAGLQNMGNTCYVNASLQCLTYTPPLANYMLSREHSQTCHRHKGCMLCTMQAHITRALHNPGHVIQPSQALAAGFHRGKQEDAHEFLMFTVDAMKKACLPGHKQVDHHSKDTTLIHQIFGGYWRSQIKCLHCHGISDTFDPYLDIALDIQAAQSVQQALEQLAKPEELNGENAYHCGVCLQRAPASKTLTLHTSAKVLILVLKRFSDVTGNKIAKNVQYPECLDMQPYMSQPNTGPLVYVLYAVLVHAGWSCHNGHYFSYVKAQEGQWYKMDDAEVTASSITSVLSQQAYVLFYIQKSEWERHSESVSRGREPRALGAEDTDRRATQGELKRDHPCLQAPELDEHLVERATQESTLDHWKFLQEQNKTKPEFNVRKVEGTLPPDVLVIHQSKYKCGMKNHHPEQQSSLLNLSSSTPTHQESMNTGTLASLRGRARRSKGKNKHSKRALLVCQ", "assay": "blocks human USP17 ubiquitin-rhodamine cleavage (AID 1645855)", "details": "purified USP17, Ub-rhodamine cleavage fluorescence, 3 h; at 50 µM; active compounds read high"}
{"smiles": "O=C(CN1C(=O)c2cccnc2Sc2ccccc21)Nc1ccc(F)cc1F", "inhibition": "-19.9%"}
{"smiles": "CC(C)Cc1cc(-c2nn3c(-c4ccccc4Cl)nnc3s2)n[nH]1", "inhibition": "42.6% (active)"}
{"smiles": "COC(=O)c1cccc(Oc2nc(OC)nc(OC)n2)c1", "inhibition": "-1.33%"}
{"smiles": "Cc1nc2cc(C(=O)NCc3ccccn3)ccc2n1-c1cccc(F)c1", "inhibition": "0.0347%"}
{"smiles": "CCCC(=O)Nc1nc2ccc(CCC(=O)NCc3ccc(F)cc3)cc2s1", "inhibition": "65.3% (active)"}
{"smiles": "Cc1ccc(C)c(N2CCN(C(=O)CCC(=O)Nc3ccc4nc(N5CCN(C)CC5)cc(C)c4c3)CC2)c1", "inhibition": "-11.5%"}
{"smiles": "CCN1C[C@@]23CN(C(=O)c4ccc(OC)cc4)C[C@@H](C[C@@H]2S1(=O)=O)O3", "inhibition": "0.859%"}
{"smiles": "CC(C)N1CCN(C(=O)Cn2c(=O)n(-c3ccccc3)c3ncccc32)CC1", "inhibition": "-9.73%"}
{"smiles": "CCCNC(=O)c1ccc(Nc2cc(C)nc3nc(-c4cccnc4)nn23)cc1", "inhibition": "7.85%"}
{"smiles": "CC(=O)Nc1ccc(S(=O)(=O)NCc2ccc(C(=O)NCc3ccc(C)cc3)cc2)cc1", "inhibition": "52.9% (active)"}
{"smiles": "Cc1ccccc1-c1nc(-c2cn(CC(=O)Nc3ccccc3)cn2)no1", "inhibition": "10%"}
{"smiles": "COc1ccccc1N1CCN(C(=O)CSc2cc(=O)n(C)c3cc(Cl)ccc23)CC1", "inhibition": "-7.92%"}
{"smiles": "CC(=O)N1CCCC(c2ccnc(Nc3ccccn3)n2)C1", "note": "(centres undefined)", "inhibition": "6.44%"}
{"smiles": "Cn1cc(-c2nc(C(=O)Nc3ccc(F)cc3)cs2)c2cccnc21", "inhibition": "59.4% (active)"}
{"smiles": "CC(C)(C)C(=O)OCc1noc(-c2ccccc2)n1", "inhibition": "16.8%"}
{"smiles": "CC(C)c1noc(-c2ccc(OCC(=O)Nc3ccccc3Br)cc2)n1", "inhibition": "-2.89%"}
{"smiles": "CC(C)(C)CC(=O)N1CCc2cc(-c3csc(NC(=O)c4ccccn4)n3)ccc21", "inhibition": "2.12%"}
{"smiles": "Cc1ccccc1NS(=O)(=O)c1cc2c(cc1Cl)NC(=O)CO2", "inhibition": "11.5%"}
{"smiles": "O=C(NCCc1c[nH]c2ccccc12)c1cc2cc(Cl)ccc2o1", "inhibition": "23%"}
{"smiles": "O=C(Cc1cccc(C(F)(F)F)c1)Nc1cccn2ncnc12", "inhibition": "-3.85%"}
{"smiles": "Cc1cccc(-c2nnc3ccc(N4CCC(C(=O)NC(C)Cc5ccco5)CC4)nn23)c1", "note": "(centres undefined)", "inhibition": "48.5% (active)"}
{"smiles": "COc1ccc(N(Cc2cc(=O)[nH]c3ccccc23)C(=O)c2ccc(Cl)cc2)cc1", "inhibition": "39.6% (active)"}
{"smiles": "N#Cc1cccc(NC(=O)COC(=O)c2cc3ccccc3oc2=O)c1", "inhibition": "3.87%"}
{"smiles": "Cc1ccc(Nc2nc(O)c(CC(=O)Nc3ccc(C(C)C)cc3)s2)cc1C", "inhibition": "6.68%"}
{"smiles": "COc1cccc(CNC(=O)c2ccc(-c3cncnc3)nc2)c1", "inhibition": "-9.04%"}
{"smiles": "COc1ccccc1CNCc1c(C(=O)O)c(C)n(-c2ccccc2)c1C", "inhibition": "6.79%"}
{"smiles": "O=C(Nc1nnc(-c2cccc([N+](=O)[O-])c2)o1)C1CCN(S(=O)(=O)c2ccc3c(c2)CCC3)CC1", "inhibition": "73.8% (active)"}
{"smiles": "CC(=O)c1ccc(NC(=O)C(C)Sc2nnc(COc3ccc(C)cc3)n2Cc2ccccc2)cc1", "note": "(centres undefined)", "inhibition": "7.66%"}
{"smiles": "Cc1ccc2sc(NC(=O)NC(=O)c3c(Cl)cccc3Cl)nc2c1", "inhibition": "36.4% (active)"}
{"smiles": "Cc1ccc(CNc2nnc(-c3nnc(C)o3)c3ccccc23)cc1", "inhibition": "3.95%"}
{"smiles": "CCc1nc2ccc(C(=O)Nc3nc(-c4ccc5c(c4)CCN5C(=O)c4ccccc4C)c(C)s3)cc2nc1CC", "inhibition": "-14.3%"}
{"smiles": "Cc1cc(=O)n(CC(=O)NCc2ccccc2Cl)c(N2CCCC2)n1", "inhibition": "-2.72%"}
{"smiles": "Cc1cc(OCC(=O)Oc2ccc(-n3cnnn3)cc2)cc(C)c1Cl", "inhibition": "-0.253%"}
{"smiles": "CC(=O)Nc1ccc(-n2cnc(C(=O)N3CCN(c4ccc(C)cc4)CC3)c2)nc1", "inhibition": "13.8%"}
{"smiles": "CCC(Oc1ccccc1)C(=O)NCc1ccc2c(c1)OCO2", "note": "(centres undefined)", "inhibition": "-0.19%"}
{"smiles": "O=c1c2[nH]c3ccc(Cl)cc3c2ncn1Cc1cccnc1", "inhibition": "-5.96%"}
{"smiles": "CCC(CC)C(=O)N1CCC(c2nc3c(nnn3Cc3ccccc3)c(=O)[nH]2)CC1", "inhibition": "14.7%"}
{"smiles": "c1coc(CNc2nc(Nc3cccc4ccccc34)nc3ccccc23)c1", "inhibition": "83.4% (active)"}
{"smiles": "Cc1ccc(-c2n[nH]c3c2CN(S(=O)(=O)C2CC2)CC3)cc1", "inhibition": "-2.42%"}
{"smiles": "CCS(=O)(=O)c1cccc(C(=O)Nc2c(C(N)=O)oc3ccccc23)c1", "inhibition": "41.9% (active)"}
{"smiles": "Cc1nc2c(c(C)c1CCC(=O)Nc1ccccc1F)c(=O)n(C)c(=O)n2C", "inhibition": "-0.603%"}
{"smiles": "O=C(CCc1nnc2n(CCc3ccccc3)c(=O)c3ccccc3n12)NCCN1CCCC1", "inhibition": "13.7%"}
{"smiles": "CN(C(=O)c1ccc(S(=O)(=O)N2CCOCC2)cc1)c1nnc(C23CC4CC(CC(C4)C2)C3)s1", "inhibition": "5.76%"}
{"smiles": "COCCN1C[C@@]23CN(C(=O)NCc4ccccc4)C[C@@H](C[C@@H]2S1(=O)=O)O3", "inhibition": "12.1%"}
{"smiles": "CC(C)[C@H](NC(=O)N1CCn2c1nc1ccccc12)C(=O)NCCc1ccccc1", "inhibition": "-12.9%"}
{"smiles": "CC(C)n1cnc(-c2cc(C(=O)NC3CC3)c3ccccn23)c1", "inhibition": "-51.2%"}
{"smiles": "COc1cccc(NC(=O)N2CC[C@H]3N(C)CC[C@@]3(C(=O)N3CCCC3)CC2)c1", "inhibition": "-21.3%"}
{"smiles": "CCN1CCN(C(=O)c2cccn2Cc2noc(-c3ccc(C)cc3)n2)CC1", "inhibition": "-1.85%"}
{"smiles": "O=C(Cc1nnc2c(-c3nc(C4CC4)no3)cccn12)Nc1ccccc1", "inhibition": "69.9% (active)"}
{"smiles": "CC(C)c1nnc(NC(=O)C2CC(=O)N(CCc3ccc(F)cc3)C2)s1", "note": "(centres undefined)", "inhibition": "5.74%"}
{"smiles": "CC(=O)O[C@H]1C[C@@]23COC(=O)/C=C(\\C)CCOC(=O)/C=C/C=C\\C(=O)O[C@@H]4C[C@@H](O[C@@H]2C=C1C)[C@@]1(CO1)[C@]43C", "inhibition": "-0.539%"}
{"smiles": "O=C(OCc1ccccc1F)c1cc(-c2ccccc2)nc2ccccc12", "inhibition": "7.27%"}
{"smiles": "Cc1cc2nc(Cc3ccccc3)cc(=O)n2[nH]1", "inhibition": "-11.5%"}
{"smiles": "CCc1nc(SCC(=O)Nc2cccc3ccccc23)c2oc3ccccc3c2n1", "inhibition": "30.1% (active)"}
{"smiles": "COc1ccc(-c2nnc(-c3cccc(S(=O)(=O)N4CCCC4)c3)o2)cc1", "inhibition": "13.3%"}
{"smiles": "COc1ccc(CCNc2ncnc3c2cnn3Cc2ccccc2)cc1OC", "inhibition": "-18.7%"}
{"smiles": "Cc1nnc(OCC(=O)Nc2ccc(OC(F)(F)F)cc2)c2ccccc12", "inhibition": "77.7% (active)"}
{"smiles": "Cc1ccc(NC(=O)CCC(=O)N(c2ccccc2)c2ccccc2)cc1Cl", "inhibition": "6.95%"}
{"smiles": "Cc1cnc(N2CCC3(CC2)[C@@H]2CN(Cc4cccnc4)C[C@@H]2C(=O)N3C)nc1", "inhibition": "-34.9%"}
{"smiles": "O=C(Cn1c(=O)n(Cc2ccc3c(c2)OCO3)c(=O)c2cccnc21)Nc1ccc(F)cc1", "inhibition": "14.6%"}
{"smiles": "Cc1cccc(-n2cc(-c3ccccc3)c3c(N(C)C)ncnc32)c1", "inhibition": "2.77%"}
{"smiles": "Cc1nn(-c2ccccc2)c(C)c1S(=O)(=O)Nc1ccccc1C(N)=O", "inhibition": "7.84%"}
{"smiles": "O=C(CCCn1c(=O)c2ccccc2n(Cc2ccccc2F)c1=O)NC1CCCC1", "inhibition": "21.6%"}
{"smiles": "O=C(Cc1ccccc1Cl)Nc1ccc(N2CCOCC2)cc1", "inhibition": "31.6% (active)"}
{"smiles": "Cc1ccccc1CS(=O)(=O)Cc1ccc(C(=O)Nc2noc3ccccc23)o1", "inhibition": "48.3% (active)"}
{"smiles": "CC1CCC(NC(=O)Cn2c(=O)[nH]c3ccccc3c2=O)CC1", "note": "(centres undefined)", "inhibition": "41.5% (active)"}
{"smiles": "COc1cccc(C(=O)N2CCC(c3nc4ccncc4n3C)C2)c1", "note": "(centres undefined)", "inhibition": "10%"}
{"smiles": "COc1ccc(NC(=O)CCN2C(=O)c3cccnc3Sc3ccccc32)cc1", "inhibition": "0.608%"}
{"smiles": "Cc1nnc(-c2cn(CC(=O)NC3CCCCC3)c3ccccc23)o1", "inhibition": "6.87%"}
{"smiles": "CN(CCc1ccccc1)c1nccc(N2CCN(C(=O)c3csc(-c4cccnc4)n3)CC2)n1", "inhibition": "19.2%"}
{"smiles": "COc1cnc(CSc2nccc(C)n2)cc1OCC(=O)Nc1ccc(C)cc1C", "inhibition": "2.43%"}
{"smiles": "Cc1sc(NC(=O)c2ccccn2)nc1-c1ccc2c(c1)CCN2C(=O)C(C)C", "inhibition": "-11.3%"}
{"smiles": "Cc1ccc(CS(=O)(=O)c2cn(CC(=O)N3CCCCC3)c3ccccc23)cc1", "inhibition": "-20.5%"}
{"smiles": "Cc1cc(NC(=O)COC(=O)c2cccc(C)c2O)ccc1Br", "inhibition": "37% (active)"}
{"smiles": "CN1CCN(S(=O)(=O)c2cccc(C(=O)Nc3cccc(S(N)(=O)=O)c3)c2)CC1", "inhibition": "-6.3%"}
{"smiles": "O=C(Nc1ccccc1F)C1CCCN(c2nnc3ccccn23)C1", "note": "(centres undefined)", "inhibition": "4.67%"}
{"smiles": "COc1ccc(OC)c(CNC(=O)c2nnc(C(=O)Nc3ccc(F)cc3)s2)c1", "inhibition": "14.8%"}
{"smiles": "CCOCCCNc1ncnc2c1sc1nc(N3CCOCC3)c3c(c12)CC(C)(C)OC3", "inhibition": "-1.37%"}
{"smiles": "Cc1ccc(Cc2nc(CC(=O)Nc3ccc(F)cc3F)n[nH]2)cc1", "inhibition": "12.8%"}
{"smiles": "O=C(Cn1cccc1C(=O)c1ccccc1)NC1CCN(Cc2ccccc2)CC1", "inhibition": "-2.81%"}
{"smiles": "Cc1ccc(Cc2nnc(C(=O)NC(C)c3ccccc3)o2)cc1", "note": "(centres undefined)", "inhibition": "4.41%"}
{"smiles": "COC(=O)c1cccc(Nc2c(-c3ccccc3)nc3cnc(Br)cn23)c1", "inhibition": "-68.2%"}
{"smiles": "COc1ccc(CCNC(=O)Cn2c(=O)n(CC3CCC(C(=O)NC4CCCC4)CC3)c(=O)c3ccccc32)cc1OC", "note": "(centres undefined)", "inhibition": "9.89%"}
{"smiles": "Cc1sc(NC(=O)CS(=O)(=O)c2ccc(F)cc2)c(C(N)=O)c1C", "inhibition": "-84%"}
{"smiles": "CC(C)=CCC(O)C1=CC(=O)c2c(O)ccc(O)c2C1=O", "note": "(centres undefined)", "inhibition": "95.2% (active)"}
{"smiles": "Cc1ccc(C)c(S(=O)(=O)Nc2ccc(C(=O)NCc3ccc(F)cc3)cc2)c1", "inhibition": "-4.3%"}
{"smiles": "CC1(C(=O)NC2CCCC2)Cn2c(cc3ccccc32)C(=O)N1c1ccc(F)cc1", "note": "(centres undefined)", "inhibition": "62.5% (active)"}
{"smiles": "COc1c(O)c2c(=O)cc(OC)c3c4c(OC)cc(=O)c5c(O)c(OC)c(CC(C)OC(=O)c6ccccc6)c(c(c1CC(C)OC(=O)Oc1ccc(O)cc1)c23)c54", "note": "(centres undefined)", "inhibition": "39.4% (active)"}
{"smiles": "O=C(N[C@@H]1C[C@@H](Oc2cccnc2)[C@H](O)[C@H]1N1CCCCC1)c1cnco1", "inhibition": "-6.77%"}
